# This is a sample that favours compounds with a hit; in the whole collection about 2.2% have one here.
# PGC1a acetyl inh: inhibitors of PGC1a acetylation signal, primary screen, cell-based, U2OS, AlphaScreen, inhibitor mode; AlphaScreen anti-acetyl-lysine; with virally co-expressed GCN5 acetyltransferase; inhibition, % at 15.6 µM; hit rate 0.17% among 350,000; AID 651687, 2012;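 active means every replicate shows inhibition of at least 40%; inconclusive means mean inhibition at least 40% but some replicate below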;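 further: 0% = neutral control wells and 100% = positive control wells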
# PAX8 reporter: inhibitors of PAX8-driven TPO luciferase reporter, primary screen, RMG-I cells, single concentration; AID 652154, 2013; inhibition, % at 12.6 µM; hit rate 1.2% among 360,000; SteadyGlo, 24 h;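 active means mean replicate inhibition at least 60% with every replicate also reaching 60%; inconclusive means only one of the two criteria is met; inactive means mean below 60% and not all replicates reaching 60%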;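 further: luciferase light reporting Pax8 driven TPO promoter activity; plate controls were median of neutral control wells for no effect and mitoxantrone controls for full effect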
# TRPM1 prom inh: inhibitors of MITF-dependent TRPM1 promoter reporter, primary screen, cell-based, SK-MEL-5, single point, luciferase. AID 488899, 2010. hit rate 0.83% among 330,000. SK-MEL-5 TRPM1 promoter luciferase, 24 h. inhibition, % at 12.5 µM;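 active means mean inhibition across replicates of 60% or more, whatever share of single replicates reaches that level; inconclusive means some that reach 60%, reason not given; inactive means mean inhibition across replicates below 60%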
# EBV LMP1 NFkB: EBV LMP1-driven NF-kappaB luciferase reporter inhibitors, primary screen, cell-based, luminescence, single point. inhibition, % at 12.5 µM. hit rate 0.69% among 350,000. LMP1-induced NF-kappaB luciferase reporter cells; in the data active means inhibition above about 41%; inconclusive means no clear call, values can overlap the other calls;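 further: 0% = neutral control wells and 100% = reference inhibitor control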
# EWS-Fli inh: EWS/Fli-driven NR0B1 reporter inhibitors, primary screen, A673 cells, NR0B1 luciferase, luminescence, MLPCN library | inhibition, % at 12.6 µM | viability-normalised | hit rate 0.67% among 350,000;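 active means mean inhibition of at least 50% after viability correction, with every replicate also passing that limit; inconclusive means mean reaches 50% but only one of two replicates passes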;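 further: firefly luciferase signal divided by Alamar Blue viability fluorescence both relative to DMSO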
# LGR2 antag: inhibitors of bursicon-induced LGR2 CRE-luciferase signal, primary screen, cell-based, HEK293, CRE-luciferase reporter, bursicon stimulation; Drosophila bursicon receptor LGR2 (rickets); bursicon-stimulated, 4 h; inhibition, % at 9.99 µM; hit rate 0.35% among 380,000;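 active means drop in luminescence signal, shown as inhibition above about 50% in the replicate tests, limit read from the data, passing the limit was not always enough; inconclusive means probably only some replicates passing the limit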;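 further: agonist challenge used bursicon conditioned medium at about half maximal strength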
# Starred values were filed as active, the others as inactive; u = inconclusive; x = not tested or not shown.
SMILES,PGC1a acetyl inh,PAX8 reporter,TRPM1 prom inh,EBV LMP1 NFkB,EWS-Fli inh,LGR2 antag
C[C@H]1CN([C@@H](C)CO)C(=O)CCCn2cc(nn2)CO[C@H]1CN(C)C(=O)Oc1cccc2ccccc12,-4,-2,x,x,3,2
O=c1[nH]c2ccccc2n1C1CCN(C(CCc2ccccc2)c2nnnn2Cc2ccccc2)CC1 (stereo not drawn),103*,108*,x,x,24,99*
COC(=O)[C@H]1[C@H](CO)[C@H]2Cn3c(ccc(-c4ccc(OC)cc4)c3=O)[C@@H]1N2C(=O)c1ccccc1F,x,-2,x,x,4,-4
CC12CC[C@H]3[C@@H](CCC4(O)C[C@H](O)CCC34/C=N/NC(=O)Cc3ccccc3)C1(O)CCC2C1=CC(=O)OC1 (stereo partly drawn),12,6,2,-1,-2,5
CC1=CC2OC3CC4OC(=O)C=CC=CC(C(C)O)OCC(O)C5(C)OC5C(=O)OCC2(CC1O)C4(C)C31CO1 (stereo not drawn),87*,102*,90*,97*,45,102*
CC1(CCCc2ccc(N(CCCl)CCCl)cc2)NC(=O)NC1=O (stereo not drawn),-1,-6,x,48*,31,4
O=C(O)[C@H]1[C@H](CO)[C@H]2Cn3c(ccc(-c4ccc(F)cc4)c3=O)[C@@H]1N2CC1CCCCC1,x,-10,x,x,-3,-1
Clc1ccc(C(c2ccc(Cl)cc2)n2cc[n+](CC(OCc3ccc(Cl)cc3Cl)c3ccc(Cl)cc3Cl)c2)cc1 (stereo not drawn),x,97*,103*,0,49,87*
CC(=O)N(C)C1=Nc2ccc(Cl)cc2C(c2ccccc2)=[N+]([O-])C1,5,14,-2,70*,10,7
N#Cc1cccc(-c2ccc([C@@H]3[C@@H](CO)N4CCCCN(C(=O)Cc5ccccc5)C[C@H]34)cc2)c1,3,6,x,x,-2,-13
CC(N)C(=O)NC1C2C(=C(O)CC(O)C2O)C(=O)OC1(C)C(Cl)Cl (stereo not drawn),74*,121*,66*,85*,u,99*
Cn1cc(/C=C2\C(=O)NC(=O)N(c3ccccc3)C2=O)c2ccccc21,x,8,-17,10,6,3
C[C@@H]1CN([C@@H](C)CO)C(=O)c2c(c3ccccc3n2C)-c2ccccc2CO[C@H]1CN(C)C(=O)Oc1ccccc1,x,4,x,x,4,3
O=C(Cc1ccccc1)N1CCCCN2[C@H](CO)[C@H](c3ccc(C#CC4(O)CCCC4)cc3)[C@@H]2C1,-3,7,x,x,8,-1
NC(N)=N/N=C/c1ccc(N(c2ccccc2)c2ccccc2)cc1,x,81*,102*,4,58*,52*
COc1ccc(-c2ccc([C@@H]3[C@H](CO)N4CCCCN(C(=O)Cc5ccccc5)C[C@@H]34)cc2)cc1,1,-8,x,x,x,4
CNc1ccc2oc(C[C@H]3O[C@@]4(CC[C@H]3C)O[C@H]([C@H](C)C(=O)c3ccc[nH]3)[C@H](C)C[C@H]4C)nc2c1C(=O)O,1,81*,102*,70*,43,-10
COc1ccccc1CN1[C@H](CO)[C@H](c2ccccc2)C12CN(C(=O)Cc1ccccc1)C2,3,35,x,x,-2,5
CC1=CC(C)CC(C)OC(=O)CC(c2ccc(O)cc2)NC(=O)C(Cc2c(Br)[nH]c3ccccc23)N(C)C(=O)C(C)NC(=O)C(C)C1 (stereo not drawn),35,102*,81*,-2,-25,82*
COc1cccc(-c2ccc3c(c2)C2c4cnnn4-c4ccccc4C(=O)N2CC3)c1 (stereo not drawn),x,19,x,x,59*,-6
COC(=O)[C@H]1[C@H](CO)[C@H]2Cn3c(ccc(-c4ccccc4)c3=O)[C@@H]1N2S(=O)(=O)c1ccccc1C,x,2,x,x,50,-13
CN1C(=O)/C(=C/C=C/c2ccco2)C(=O)NC1=S,5,8,3,-29,2,1
COC(=O)C1=C(c2cccc(OCc3ccccc3)c2)C[C@@H]2CC[C@H]1N2C(=O)NCc1cccc(C(F)(F)F)c1,-5,37,4,1,18,9
O=c1[nH]c2ccccc2n1C1CCN(C(c2nnnn2Cc2ccccc2)C2CC2)CC1 (stereo not drawn),24,86*,x,x,5,30
Cc1ccc(N2C(=O)NC(=O)/C(=C\C=C\c3ccco3)C2=O)cc1C,x,31,90*,-33,72*,7
SMILES,PGC1a acetyl inh,PAX8 reporter,TRPM1 prom inh,EBV LMP1 NFkB,EWS-Fli inh,LGR2 antag
O=C(Cc1cccnc1)N1CCCCN2[C@H](CO)[C@@H](c3ccc(/C=C/c4ccccc4)cc3)[C@@H]2C1,-2,-13,x,x,-2,11
Cc1cccc(N2C(=O)CC(=O)NC2=O)c1,3,x,9,2,x,x
Cc1ccccc1-c1ccc([C@H]2[C@@H](CO)N3CCCCN(C(=O)Cc4ccccn4)C[C@@H]23)cc1,-5,-3,x,x,3,13
Cc1ccccc1[N+](=O)[O-],-1,x,14,-5,-3,3
CSCCC(c1nnnn1C1CCCCC1)N1CCC(n2c(=O)[nH]c3ccccc32)CC1 (stereo not drawn),-18,35,x,x,22,12
CSCCC(c1nnnn1Cc1ccccc1)N1CCC(n2c(=O)[nH]c3ccccc32)CC1 (stereo not drawn),7,97*,x,x,36,15
COC(=O)[C@@H]1[C@@H](CO)[C@@H]2Cn3c(ccc(-c4cccc(OC)c4)c3=O)[C@H]1N2CC1CC1,x,x,x,x,7,-5
Cc1cccc(N2C(=O)NC(=O)/C(=C\c3cccn3-c3ccc(Cl)cc3)C2=O)c1,10,x,u,-1,x,60*
Cc1cccc(N2C(=O)NC(=O)/C(=C\C=C\c3ccco3)C2=O)c1,x,8,98*,-21,67*,15
Cc1ccccc1S(=O)(=O)N1[C@@H]2c3ccc(-c4cccnc4)c(=O)n3C[C@H]1[C@H](CO)[C@H]2C(=O)O,x,-1,x,x,-1,-9
CCN(CCCl)c1cc(CN(C)C)cc(NC(=O)c2ccc(C(=O)Nc3cc(CN(C)C)cc(N(CC)CCCl)c3)cc2)c1,-4,108*,98*,87*,60*,95*
Cc1ccc(CS(=O)(=O)Cc2ccc(C(=O)N3CCC4(CC3)OCCO4)o2)cc1,5,x,0,-2,x,-2
COc1cc2c(c(OC)c1OC)-c1ccc(O)c(=O)cc1C(NC(C)=O)CC2 (stereo not drawn),-10,85*,51,0,59*,1
COC(=O)[C@@H]1[C@@H](CO)[C@@H]2Cn3c(cccc3=O)[C@H]1N2C(=O)C1CCCC1,x,x,x,x,-4,5

# Assay outcomes: PubChem BioAssay, Broad Institute
